Data on 2 sequences can be found in article PMC7862700, “An all-to-all approach to the identification of sequence-specific readers for epigenetic DNA modifications on cytosine”.

Experiment in all cases: DAPPL (digital affinity profiling via proximity ligation, sequencing); 10 mM Tris-HCl pH 7.5, 50 mM NaCl, 1 mM DTT, 4% glycerol, room temperature, 30 min; GST-TFs on glutathione beads, 16-mer random dsDNA library, 0.1% formaldehyde crosslink after washing; high values mean tight binding
One experiment addresses T1, FLI1 (Homo sapiens, UniProt Q01543 1-452).
T1 sequence: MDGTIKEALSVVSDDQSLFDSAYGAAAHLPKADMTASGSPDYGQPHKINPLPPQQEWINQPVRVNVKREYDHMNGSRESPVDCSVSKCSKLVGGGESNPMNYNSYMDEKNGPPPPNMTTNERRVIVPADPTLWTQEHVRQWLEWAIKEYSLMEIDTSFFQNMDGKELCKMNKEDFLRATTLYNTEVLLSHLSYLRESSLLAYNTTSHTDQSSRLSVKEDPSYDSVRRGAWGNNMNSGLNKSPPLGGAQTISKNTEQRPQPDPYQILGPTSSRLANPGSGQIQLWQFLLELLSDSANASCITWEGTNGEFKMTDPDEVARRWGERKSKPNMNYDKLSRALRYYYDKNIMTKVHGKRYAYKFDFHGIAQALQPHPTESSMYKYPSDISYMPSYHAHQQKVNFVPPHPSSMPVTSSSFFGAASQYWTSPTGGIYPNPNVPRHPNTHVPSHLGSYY
The following applies: protein: recombinant; tags: N-terminal GST; dsDNA, one strand shown. The gist of the method:
(§1)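 Each value of binding signal is a hexamer's read frequency for a factor divided by the same hexamer's frequency in the tag-only sample. Barcoded, bead-captured GST fusions of human transcription factors made in yeast were pooled with that sample and incubated with 200 nmole of a random double-stranded 16-mer DNA library in Tris/NaCl/DTT/glycerol buffer at room temperature for 30 min. Washing, 0.1% formaldehyde crosslinking, proximity ligation, PCR and Illumina NextSeq500 sequencing followed.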

A further experiment deals with T2, ELK1 (Homo sapiens, UniProt P19419 1-428).
T2 sequence: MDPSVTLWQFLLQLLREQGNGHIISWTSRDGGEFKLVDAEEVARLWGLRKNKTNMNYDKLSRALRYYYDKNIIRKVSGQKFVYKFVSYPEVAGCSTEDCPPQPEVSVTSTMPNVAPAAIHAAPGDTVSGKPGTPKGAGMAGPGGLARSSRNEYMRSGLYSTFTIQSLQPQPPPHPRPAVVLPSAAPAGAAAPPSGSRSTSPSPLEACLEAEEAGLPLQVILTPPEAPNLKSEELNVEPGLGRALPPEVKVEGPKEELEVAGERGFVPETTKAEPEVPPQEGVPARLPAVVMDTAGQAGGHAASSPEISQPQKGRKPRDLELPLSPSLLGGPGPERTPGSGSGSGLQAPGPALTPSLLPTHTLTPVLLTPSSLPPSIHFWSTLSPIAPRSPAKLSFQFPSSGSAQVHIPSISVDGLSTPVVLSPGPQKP
The following applies: protein: recombinant; tags: N-terminal GST; dsDNA, one strand shown. The gist of the method: as §1

For a further experiment, the target named is T3, GABPA (Homo sapiens, UniProt Q06546 1-454).
T3 sequence: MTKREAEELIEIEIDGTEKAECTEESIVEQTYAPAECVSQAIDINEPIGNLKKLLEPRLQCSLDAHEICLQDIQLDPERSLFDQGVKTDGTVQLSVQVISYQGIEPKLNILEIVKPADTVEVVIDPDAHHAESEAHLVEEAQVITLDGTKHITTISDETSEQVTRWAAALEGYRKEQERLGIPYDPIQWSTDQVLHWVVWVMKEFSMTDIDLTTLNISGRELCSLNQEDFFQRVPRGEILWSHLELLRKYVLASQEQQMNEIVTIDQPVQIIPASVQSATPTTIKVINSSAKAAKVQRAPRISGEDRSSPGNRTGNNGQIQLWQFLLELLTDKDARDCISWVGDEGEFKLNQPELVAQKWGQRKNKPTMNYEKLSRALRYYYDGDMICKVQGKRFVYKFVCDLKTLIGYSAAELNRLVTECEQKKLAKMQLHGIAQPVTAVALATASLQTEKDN
The following applies: protein: recombinant; tags: N-terminal GST; dsDNA, one strand shown. A digest of the protocol:
as §1

For another experiment, the target named is T4, ERG (Homo sapiens, UniProt P11308 1-479).
T4 sequence: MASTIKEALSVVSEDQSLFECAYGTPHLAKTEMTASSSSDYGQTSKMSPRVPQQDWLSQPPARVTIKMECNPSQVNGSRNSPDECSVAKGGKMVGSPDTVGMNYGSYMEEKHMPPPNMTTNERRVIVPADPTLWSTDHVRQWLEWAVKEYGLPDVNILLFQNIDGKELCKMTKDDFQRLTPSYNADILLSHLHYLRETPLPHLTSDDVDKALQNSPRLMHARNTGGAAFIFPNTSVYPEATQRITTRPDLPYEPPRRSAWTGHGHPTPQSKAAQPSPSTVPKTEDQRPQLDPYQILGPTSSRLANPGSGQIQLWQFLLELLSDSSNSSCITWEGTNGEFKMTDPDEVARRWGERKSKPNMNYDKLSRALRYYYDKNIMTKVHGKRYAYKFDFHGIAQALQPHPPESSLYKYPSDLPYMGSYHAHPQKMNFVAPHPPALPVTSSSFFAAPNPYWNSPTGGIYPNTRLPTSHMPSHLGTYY
The following applies: protein: recombinant; tags: N-terminal GST; dsDNA, one strand shown. A digest of the protocol: as §1

The target in a further experiment is ELF1 (Homo sapiens, UniProt P32519 1-619). The following applies: protein: recombinant; tags: N-terminal GST; dsDNA, one strand shown. A digest of the protocol:
as §1

In a further experiment the target is SPI1 (Homo sapiens, UniProt P17947 1-270). The following applies: protein: recombinant; tags: N-terminal GST; dsDNA, one strand shown. A digest of the protocol: as §1
The target in the next experiment is SPIB (Homo sapiens, UniProt Q01892 1-262). The following applies: protein: recombinant; tags: N-terminal GST; dsDNA, one strand shown. A digest of the protocol: as §1
SPIB, sequence (Q01892 whole entry): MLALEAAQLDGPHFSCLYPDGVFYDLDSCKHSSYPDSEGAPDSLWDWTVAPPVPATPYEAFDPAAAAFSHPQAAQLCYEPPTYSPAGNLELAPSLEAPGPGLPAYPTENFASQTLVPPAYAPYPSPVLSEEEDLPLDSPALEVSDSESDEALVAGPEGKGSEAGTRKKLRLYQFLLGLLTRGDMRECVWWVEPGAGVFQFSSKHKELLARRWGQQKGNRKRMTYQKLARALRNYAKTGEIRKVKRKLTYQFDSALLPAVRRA
The target of the next experiment is T5, ELK3 (Homo sapiens, UniProt P41970 1-407).
T5 sequence: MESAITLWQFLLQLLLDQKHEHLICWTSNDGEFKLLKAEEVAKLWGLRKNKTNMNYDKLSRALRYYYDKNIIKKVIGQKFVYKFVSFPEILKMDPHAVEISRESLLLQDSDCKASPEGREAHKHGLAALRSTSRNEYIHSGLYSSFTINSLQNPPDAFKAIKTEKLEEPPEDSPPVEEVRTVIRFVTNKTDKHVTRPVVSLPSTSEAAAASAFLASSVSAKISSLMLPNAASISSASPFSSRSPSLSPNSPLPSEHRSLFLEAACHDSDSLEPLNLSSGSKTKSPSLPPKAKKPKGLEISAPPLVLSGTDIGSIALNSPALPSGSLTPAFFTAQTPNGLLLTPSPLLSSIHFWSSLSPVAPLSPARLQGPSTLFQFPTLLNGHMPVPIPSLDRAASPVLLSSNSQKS
The following applies: protein: recombinant; tags: N-terminal GST; dsDNA, one strand shown. A digest of the protocol: as §1

A further experiment addresses T6, FEV (Homo sapiens, UniProt Q99581 1-238).
T6 sequence: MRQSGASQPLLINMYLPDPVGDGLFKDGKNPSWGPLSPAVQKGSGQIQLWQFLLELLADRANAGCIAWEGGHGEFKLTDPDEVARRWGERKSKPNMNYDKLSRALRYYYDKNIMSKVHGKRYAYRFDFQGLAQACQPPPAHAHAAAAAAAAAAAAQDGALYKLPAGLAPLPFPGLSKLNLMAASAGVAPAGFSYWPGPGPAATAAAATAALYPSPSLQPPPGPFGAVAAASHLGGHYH
The following applies: protein: recombinant; tags: N-terminal GST; dsDNA, one strand shown. A digest of the protocol:
as §1

Another experiment addresses ETV5 (Homo sapiens, UniProt P41161 1-510). The following applies: protein: recombinant; tags: N-terminal GST; dsDNA, one strand shown. The gist of the method:
as §1

In another experiment the target is HSF1 (Homo sapiens, UniProt Q00613 1-529). The following applies: protein: recombinant; tags: N-terminal GST; chain copies: 3; dsDNA, one strand shown. A digest of the protocol: as §1
HSF1, sequence (Q00613 whole entry): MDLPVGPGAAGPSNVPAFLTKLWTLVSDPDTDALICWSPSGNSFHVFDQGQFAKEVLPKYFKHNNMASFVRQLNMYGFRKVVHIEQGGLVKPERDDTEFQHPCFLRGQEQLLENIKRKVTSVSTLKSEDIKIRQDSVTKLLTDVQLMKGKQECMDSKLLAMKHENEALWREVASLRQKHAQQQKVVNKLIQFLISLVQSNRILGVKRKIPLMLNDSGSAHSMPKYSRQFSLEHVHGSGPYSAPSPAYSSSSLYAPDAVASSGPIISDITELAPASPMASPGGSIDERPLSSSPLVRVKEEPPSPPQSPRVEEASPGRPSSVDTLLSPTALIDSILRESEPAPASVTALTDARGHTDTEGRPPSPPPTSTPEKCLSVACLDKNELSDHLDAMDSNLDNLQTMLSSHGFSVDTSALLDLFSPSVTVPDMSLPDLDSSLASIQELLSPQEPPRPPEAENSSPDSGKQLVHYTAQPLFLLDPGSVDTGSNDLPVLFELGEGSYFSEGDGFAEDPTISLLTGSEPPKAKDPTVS
The target of another experiment is ELF4 (Homo sapiens, UniProt Q99607 1-663). The following applies: protein: recombinant; tags: N-terminal GST; dsDNA, one strand shown. A digest of the protocol: as §1
ELF4, sequence (Q99607 whole entry): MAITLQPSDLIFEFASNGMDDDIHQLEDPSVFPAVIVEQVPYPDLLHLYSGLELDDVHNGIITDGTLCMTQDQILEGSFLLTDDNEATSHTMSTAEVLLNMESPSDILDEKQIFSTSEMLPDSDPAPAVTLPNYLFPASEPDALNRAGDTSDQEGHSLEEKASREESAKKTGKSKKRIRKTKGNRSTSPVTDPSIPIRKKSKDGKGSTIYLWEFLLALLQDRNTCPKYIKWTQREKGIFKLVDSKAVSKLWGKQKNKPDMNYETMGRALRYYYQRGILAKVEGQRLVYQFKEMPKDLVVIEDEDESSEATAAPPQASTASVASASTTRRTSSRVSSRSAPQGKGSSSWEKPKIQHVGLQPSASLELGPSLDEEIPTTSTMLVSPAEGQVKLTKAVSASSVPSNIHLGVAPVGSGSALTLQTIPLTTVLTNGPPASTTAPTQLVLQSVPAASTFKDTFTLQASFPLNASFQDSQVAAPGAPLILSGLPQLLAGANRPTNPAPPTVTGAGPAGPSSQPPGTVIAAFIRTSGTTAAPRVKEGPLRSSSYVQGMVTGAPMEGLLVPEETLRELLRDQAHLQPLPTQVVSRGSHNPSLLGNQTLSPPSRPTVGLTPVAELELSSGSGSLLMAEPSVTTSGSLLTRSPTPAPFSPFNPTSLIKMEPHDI
The next experiment deals with T7, ELK4 (Homo sapiens, UniProt P28324-2 1-405).
T7 sequence: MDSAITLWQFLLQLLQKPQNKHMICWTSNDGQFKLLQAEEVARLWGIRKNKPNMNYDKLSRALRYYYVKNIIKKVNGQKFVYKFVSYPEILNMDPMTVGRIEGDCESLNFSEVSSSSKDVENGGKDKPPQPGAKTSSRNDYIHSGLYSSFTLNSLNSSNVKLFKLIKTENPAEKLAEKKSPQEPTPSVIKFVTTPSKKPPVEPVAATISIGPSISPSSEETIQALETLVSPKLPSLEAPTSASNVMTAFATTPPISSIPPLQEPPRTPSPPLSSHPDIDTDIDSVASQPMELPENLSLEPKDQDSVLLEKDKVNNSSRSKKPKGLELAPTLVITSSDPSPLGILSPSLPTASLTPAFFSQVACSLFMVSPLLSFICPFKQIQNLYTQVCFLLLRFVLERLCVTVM
The following applies: protein: recombinant; tags: N-terminal GST; dsDNA, one strand shown. A digest of the protocol: as §1

The target of the next experiment is T8, ETV2 (Homo sapiens, UniProt O00321 1-342).
T8 sequence: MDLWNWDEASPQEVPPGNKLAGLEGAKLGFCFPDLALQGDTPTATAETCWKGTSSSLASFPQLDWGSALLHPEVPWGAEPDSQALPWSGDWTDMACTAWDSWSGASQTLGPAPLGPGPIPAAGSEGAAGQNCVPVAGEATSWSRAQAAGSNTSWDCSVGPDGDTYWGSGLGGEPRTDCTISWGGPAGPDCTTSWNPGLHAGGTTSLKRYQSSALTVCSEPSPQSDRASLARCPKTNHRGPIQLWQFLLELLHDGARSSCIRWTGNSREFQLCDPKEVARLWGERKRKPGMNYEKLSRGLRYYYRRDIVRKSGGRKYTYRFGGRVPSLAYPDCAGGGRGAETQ
The following applies: protein: recombinant; tags: N-terminal GST; dsDNA, one strand shown. A digest of the protocol:
as §1

The target in a further experiment is T9, ELF3 (Homo sapiens, UniProt P78545 1-371).
T9 sequence: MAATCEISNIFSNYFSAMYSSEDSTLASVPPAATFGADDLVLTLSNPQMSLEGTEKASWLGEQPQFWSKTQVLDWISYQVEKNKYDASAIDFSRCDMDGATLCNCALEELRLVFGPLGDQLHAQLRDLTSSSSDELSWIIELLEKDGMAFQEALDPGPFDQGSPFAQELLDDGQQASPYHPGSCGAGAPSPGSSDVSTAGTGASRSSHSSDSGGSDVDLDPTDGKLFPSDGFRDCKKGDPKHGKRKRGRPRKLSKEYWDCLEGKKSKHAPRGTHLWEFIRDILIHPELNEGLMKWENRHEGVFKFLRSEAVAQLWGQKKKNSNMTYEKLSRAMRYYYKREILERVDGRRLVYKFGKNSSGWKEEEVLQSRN
The following applies: protein: recombinant; tags: N-terminal GST; dsDNA, one strand shown. The gist of the method: as §1

The target in the next experiment is CRX (Homo sapiens, UniProt O43186 1-299). The following applies: protein: recombinant; tags: N-terminal GST; dsDNA, one strand shown. A digest of the protocol:
as §1

The target of a further experiment is ETV1 (Homo sapiens, UniProt P50549 1-477). The following applies: protein: recombinant; tags: N-terminal GST; dsDNA, one strand shown. The gist of the method: as §1
ETV1, sequence (P50549 whole entry): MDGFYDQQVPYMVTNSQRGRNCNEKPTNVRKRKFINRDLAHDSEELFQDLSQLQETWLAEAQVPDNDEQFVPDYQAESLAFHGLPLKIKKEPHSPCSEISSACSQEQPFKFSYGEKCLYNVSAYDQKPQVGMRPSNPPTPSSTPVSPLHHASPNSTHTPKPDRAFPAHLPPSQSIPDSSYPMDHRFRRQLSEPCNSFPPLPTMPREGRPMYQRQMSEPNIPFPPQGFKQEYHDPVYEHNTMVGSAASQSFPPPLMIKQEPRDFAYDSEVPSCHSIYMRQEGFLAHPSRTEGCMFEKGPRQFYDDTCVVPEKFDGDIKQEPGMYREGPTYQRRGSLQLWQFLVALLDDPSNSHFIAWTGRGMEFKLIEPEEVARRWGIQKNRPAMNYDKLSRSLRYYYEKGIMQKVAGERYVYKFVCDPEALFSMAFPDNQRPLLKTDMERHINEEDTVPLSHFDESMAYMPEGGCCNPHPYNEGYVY

CRX, sequence (O43186 whole entry): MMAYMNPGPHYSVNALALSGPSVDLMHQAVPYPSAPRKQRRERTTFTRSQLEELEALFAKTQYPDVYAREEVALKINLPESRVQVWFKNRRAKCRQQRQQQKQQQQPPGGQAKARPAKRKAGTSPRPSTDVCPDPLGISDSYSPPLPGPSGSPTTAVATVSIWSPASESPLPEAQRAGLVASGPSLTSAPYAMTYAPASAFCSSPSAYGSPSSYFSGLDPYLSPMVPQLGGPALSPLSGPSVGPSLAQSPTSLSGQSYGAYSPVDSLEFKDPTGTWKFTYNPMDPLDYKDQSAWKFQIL
ETV5, sequence (P41161 whole entry): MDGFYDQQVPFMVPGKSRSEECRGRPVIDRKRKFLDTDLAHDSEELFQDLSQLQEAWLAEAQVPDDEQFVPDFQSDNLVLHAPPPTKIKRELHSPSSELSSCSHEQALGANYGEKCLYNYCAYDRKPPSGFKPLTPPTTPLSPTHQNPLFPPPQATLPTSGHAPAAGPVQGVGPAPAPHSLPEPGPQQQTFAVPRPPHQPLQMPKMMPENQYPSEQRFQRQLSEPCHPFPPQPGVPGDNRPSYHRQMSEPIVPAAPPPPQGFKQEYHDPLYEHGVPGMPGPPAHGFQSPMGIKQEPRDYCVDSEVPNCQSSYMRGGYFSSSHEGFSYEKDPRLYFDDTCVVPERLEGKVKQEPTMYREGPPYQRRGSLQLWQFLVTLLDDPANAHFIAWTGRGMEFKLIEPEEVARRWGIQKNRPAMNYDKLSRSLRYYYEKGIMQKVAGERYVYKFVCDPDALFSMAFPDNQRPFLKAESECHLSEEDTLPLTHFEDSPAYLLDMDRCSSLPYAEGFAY
ELF1, sequence (P32519 whole entry): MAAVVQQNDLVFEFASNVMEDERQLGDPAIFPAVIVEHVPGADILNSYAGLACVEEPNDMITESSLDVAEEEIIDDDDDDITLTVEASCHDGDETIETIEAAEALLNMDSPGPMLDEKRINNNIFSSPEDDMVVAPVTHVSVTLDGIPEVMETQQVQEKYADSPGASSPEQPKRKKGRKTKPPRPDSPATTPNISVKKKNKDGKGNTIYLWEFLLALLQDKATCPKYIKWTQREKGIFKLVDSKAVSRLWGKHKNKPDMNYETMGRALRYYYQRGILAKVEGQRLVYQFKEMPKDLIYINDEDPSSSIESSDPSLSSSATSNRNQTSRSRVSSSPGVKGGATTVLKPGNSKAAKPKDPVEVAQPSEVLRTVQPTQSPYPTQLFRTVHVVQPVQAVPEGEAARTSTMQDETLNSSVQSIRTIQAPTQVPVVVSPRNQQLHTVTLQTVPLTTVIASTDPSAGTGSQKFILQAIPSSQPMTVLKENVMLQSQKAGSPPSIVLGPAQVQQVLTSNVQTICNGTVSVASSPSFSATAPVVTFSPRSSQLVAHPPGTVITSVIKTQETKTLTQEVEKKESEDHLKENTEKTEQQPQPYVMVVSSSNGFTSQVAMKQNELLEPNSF

Consider CAAAGC, for which the binding signal in the experiment with FLI1 is 1.08 fold enrichment (6-mer frequency, TF over GST control); with ELK1 it was 1.02 fold enrichment (6-mer frequency, TF over GST control); with GABPA, 1.16 fold enrichment (6-mer frequency, TF over GST control); in the experiment with ERG it was 1 fold enrichment (6-mer frequency, TF over GST control); with ELF1, 1.17 fold enrichment (6-mer frequency, TF over GST control); with SPI1 it was 1.03 fold enrichment (6-mer frequency, TF over GST control). The binding signal is 1.04 fold enrichment (6-mer frequency, TF over GST control) with SPIB; 1.1 fold enrichment (6-mer frequency, TF over GST control) with ELK3; 1.14 fold enrichment (6-mer frequency, TF over GST control) in the experiment with FEV; 1.05 fold enrichment (6-mer frequency, TF over GST control) with ETV5; 1.04 fold enrichment (6-mer frequency, TF over GST control) with HSF1; 1.05 fold enrichment (6-mer frequency, TF over GST control) with ELF4. For the same sequence, the binding signal with ELK4 was 1.24 fold enrichment (6-mer frequency, TF over GST control); in the experiment with ETV2 it was 1.09 fold enrichment (6-mer frequency, TF over GST control); in the experiment with ELF3, 1.03 fold enrichment (6-mer frequency, TF over GST control); with CRX it was 1.3 fold enrichment (6-mer frequency, TF over GST control); with ETV1, 1.08 fold enrichment (6-mer frequency, TF over GST control).

With AAGACT, the binding signal with FLI1 was 1.09 fold enrichment (6-mer frequency, TF over GST control); in the experiment with ELK1, 1.12 fold enrichment (6-mer frequency, TF over GST control); with GABPA, 1.06 fold enrichment (6-mer frequency, TF over GST control); in the experiment with ERG, 1.1 fold enrichment (6-mer frequency, TF over GST control); with ELF1 it was 1.08 fold enrichment (6-mer frequency, TF over GST control); with SPI1, 1.12 fold enrichment (6-mer frequency, TF over GST control). The binding signal is 1.08 fold enrichment (6-mer frequency, TF over GST control) in the experiment with SPIB; 1.14 fold enrichment (6-mer frequency, TF over GST control) with ELK3; 1.08 fold enrichment (6-mer frequency, TF over GST control) in the experiment with FEV; 1.09 fold enrichment (6-mer frequency, TF over GST control) with ETV5; 1.23 fold enrichment (6-mer frequency, TF over GST control) in the experiment with HSF1; 1.14 fold enrichment (6-mer frequency, TF over GST control) with ELF4. The binding signal with ELK4 is 1.06 fold enrichment (6-mer frequency, TF over GST control); with ETV2 it was 1.07 fold enrichment (6-mer frequency, TF over GST control); in the experiment with ELF3, 1.1 fold enrichment (6-mer frequency, TF over GST control); with CRX it was 1.36 fold enrichment (6-mer frequency, TF over GST control); with ETV1 it was 1.02 fold enrichment (6-mer frequency, TF over GST control).
